HCT116 bCat-KO = beta-catenin-lacking colon tumor cell growth suppression | hit rate 1.5% among 140,000 | viability, % at 10 µM | HCT116 beta-catenin knockout viability, CellTiter-Glo, 60 h; hits give low values;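 active = viability at or under a set limit, the compound median less 4 SD, cut at about 6% in these data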
WT yeast gro inh = growth inhibition of WT yeast, mitochondrial fusion screen; mitochondrial fusion phenotypic screen, WT strain; AID 1362; hit rate 2.1% among 190,000; inhibition, % at 10 µM; in the data active = inhibition above about 58%; tested in S. cerevisiae
HCT116 PTEN-null = PTEN-deleted cell growth suppression. HCT116 PTEN-null viability, CellTiter-Glo, 60 h; hits give low values. viability, % at 10 µM. hit rate 1.2% among 140,000;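 active = viability at or below a set limit, 4 SD under the median of all tested compounds, cut at about 3.7% in these data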;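 note: PTEN knockout HCT116 line with beta catenin targeted HCT116 as companion control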
DAT uptake mod = modulates human dopamine transporter uptake under cocaine. LLC-PK1 hDAT cells, [14C]-dopamine uptake with cocaine IC80; actives deviate in either direction. B-score at 10 µM. hit rate 1.3% among 110,000. AID 449768;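 active = Z score or B-score, a plate-position-corrected score, falls beyond the plate's 99.7% confidence bounds, in either direction; inactive = both scores lie inside the 99.7% bounds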
Target sequence (Q01959 whole entry, looked up): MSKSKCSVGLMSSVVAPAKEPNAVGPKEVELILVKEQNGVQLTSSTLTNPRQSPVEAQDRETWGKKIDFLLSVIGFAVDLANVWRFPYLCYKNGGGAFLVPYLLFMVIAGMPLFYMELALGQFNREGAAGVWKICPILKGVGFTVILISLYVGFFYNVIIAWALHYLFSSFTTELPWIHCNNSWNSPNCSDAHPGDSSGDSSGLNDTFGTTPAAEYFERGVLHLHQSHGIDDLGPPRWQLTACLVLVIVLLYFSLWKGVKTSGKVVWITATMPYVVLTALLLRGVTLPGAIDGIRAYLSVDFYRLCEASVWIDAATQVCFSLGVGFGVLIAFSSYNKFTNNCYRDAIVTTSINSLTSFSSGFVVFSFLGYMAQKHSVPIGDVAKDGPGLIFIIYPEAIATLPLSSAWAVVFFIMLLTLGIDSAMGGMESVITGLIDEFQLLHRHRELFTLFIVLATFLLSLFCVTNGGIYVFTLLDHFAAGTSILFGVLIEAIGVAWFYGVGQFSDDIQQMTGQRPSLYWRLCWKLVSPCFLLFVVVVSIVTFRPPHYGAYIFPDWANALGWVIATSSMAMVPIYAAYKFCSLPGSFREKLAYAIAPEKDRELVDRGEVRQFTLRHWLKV
Of the large screens only hits and unclear results are named; the others gave an inactive call. Only some compounds are listed: those with a hit (about 3.6% of all), similar ones and a draw of the others.

Cc1cccc(-n2c(-c3csc(C)c3)n[nH]c2=S)c1	none
COc1ccc(C(=O)Nc2ccc(NC(=O)c3cccs3)cc2)cc1Cl	none (no result: DAT uptake mod)
CCCCOc1ccc(S(=O)(=O)NC(=O)NCc2ccc(OCCC)cc2)cc1	none
N#CC1=C(N)N2C(=C(C#N)C1c1cccc(Br)c1)Nc1ccccc12 (centres undefined)	HCT116 bCat-KO 3.2, HCT116 PTEN-null 2.0 (no result: DAT uptake mod)
COc1ccccc1NS(=O)(=O)c1ccc(C)c(NC(=O)c2ccc(S(=O)(=O)N3CCCCCC3)cc2)c1	none (no result: DAT uptake mod)
COc1ccc(/C=N/NC(N)=S)cc1OC(=O)c1cccc2ccccc12	WT yeast gro inh 61
CC(=O)NC(Cc1ccccc1C)C(=O)NC1CCN(C(=O)c2cccc(C)c2)CC1 (centres undefined)	none (no result: HCT116 bCat-KO, HCT116 PTEN-null, DAT uptake mod)
CC1(C)Nc2ccccc2N(CC(=O)N2CCCCC2)C1=O	DAT uptake mod 1.4
CC(NC(=S)Nc1ccc(OC(F)F)c(Cl)c1)C(C)(C)C (centres undefined)	none (no result: HCT116 bCat-KO, HCT116 PTEN-null, DAT uptake mod)
CCOC(=O)C1CCN(Cc2cnc(Oc3ccc(OC)cc3)s2)CC1	none
CCN(CC)c1ccc(/C=N/OCC(=O)N2CCCc3ccccc32)cc1	none (no result: DAT uptake mod)
CC(=O)NC(CSC(CC(=O)c1ccco1)c1ccc(C)cc1)C(=O)O (centres undefined)	none (no result: HCT116 bCat-KO, HCT116 PTEN-null, DAT uptake mod)
CCCCOc1ccc(CNC(=O)NS(=O)(=O)c2ccc(OCC)cc2)cc1	DAT uptake mod -9.07
c1ccc(-c2nc3nonc3nc2-c2ccccc2)cc1	HCT116 bCat-KO 2.3, HCT116 PTEN-null 2.4 (no result: DAT uptake mod)
CC(C)CNC(=O)c1cccc(NC(=O)COc2cccc([N+](=O)[O-])c2)c1	none (no result: HCT116 bCat-KO, HCT116 PTEN-null, DAT uptake mod)
CC1CC2=C(NC(=S)NC2c2ccccc2F)/C(=C/c2ccccc2F)C1 (centres undefined)	WT yeast gro inh 79.8 (no result: HCT116 bCat-KO, HCT116 PTEN-null, DAT uptake mod)
Cc1nn(-c2ccccc2)c(Cl)c1C(=O)N1CCN(c2ncnc3c2cnn3-c2ccccc2)CC1	HCT116 bCat-KO 6.0
CC1=NN(c2ccc(C)cc2)C(=O)/C1=C\C=C\c1ccccc1	HCT116 bCat-KO 3.1, HCT116 PTEN-null 3.0 (no result: DAT uptake mod)
CC1(C)CC(=O)C2=C(C1)OC1=C(C(=O)CC(C)(C)C1)C2c1ccc(O)cc1O	HCT116 bCat-KO 2.1, HCT116 PTEN-null 1.8
CC(C)(C)[C@@H]1C=C(C(N)=O)O[C@H](OCCCCO)C1	none (no result: HCT116 bCat-KO, WT yeast gro inh, HCT116 PTEN-null)
COc1cccc(N=c2oc3cc(O)ccc3cc2C(=O)NCC2CCCO2)c1 (centres undefined)	none (no result: HCT116 bCat-KO, HCT116 PTEN-null, DAT uptake mod)
CN(C)/C=C1\C(=O)NN=C1C(F)(F)F	none (no result: HCT116 bCat-KO, HCT116 PTEN-null, DAT uptake mod)
O=C1CC(c2cccs2)c2ccc3ccccc3c2N1 (centres undefined)	none (no result: HCT116 bCat-KO, HCT116 PTEN-null, DAT uptake mod)
CC(=O)Nc1ccccc1OCC(=O)N(Cc1ccccc1)C(C)C	none (no result: DAT uptake mod)
CCOC(=O)C1CCN(CCC(=O)Nc2ccc(F)cc2)CC1	none (no result: HCT116 bCat-KO, HCT116 PTEN-null, DAT uptake mod)
CC(C1CC1)N(Cc1ccccc1)C(=S)Nc1ccccc1 (centres undefined)	none (no result: HCT116 bCat-KO, HCT116 PTEN-null, DAT uptake mod)
CCOC(=O)C1CCN(C(=O)C2CCN(c3nc4ccc(OC)cc4s3)CC2)CC1	DAT uptake mod -8.2
CCN(CC)S(=O)(=O)c1ccc(C)c(C)c1	none
COc1ccc(Br)cc1/C=C/C(=O)c1ccc(NC(C)=O)cc1	HCT116 bCat-KO 4.9, WT yeast gro inh 84, HCT116 PTEN-null 1.3 (no result: DAT uptake mod)
COc1ccc(-c2cc(-c3ccc(F)cc3)nc(N3CCN(C)CC3)n2)cc1	HCT116 bCat-KO 3.3, HCT116 PTEN-null 3.4
O=C1S/C(=C\c2ccc(O)c([N+](=O)[O-])c2)C(=O)N1Cc1cccc([N+](=O)[O-])c1	WT yeast gro inh 86 (no result: HCT116 bCat-KO, HCT116 PTEN-null, DAT uptake mod)
CN(C)CCNC(=O)/C(=C/c1ccc(-c2ccc(Cl)cc2)o1)NC(=O)c1ccccc1	HCT116 bCat-KO 0.9, HCT116 PTEN-null 0.8 (no result: DAT uptake mod)
N=c1oc2ccc3ccccc3c2cc1-c1nnc2n1CCCCC2	DAT uptake mod 3.4
c1csc(C(c2nnnn2C2CCCCC2)N2CCCC3(CCCCC3)C2)c1 (centres undefined)	WT yeast gro inh 62 (no result: DAT uptake mod)
CC(C)n1cnc2c(Nc3ccc(C(=O)O)cc3)nc(Cl)nc21	DAT uptake mod -4 (no result: HCT116 bCat-KO, WT yeast gro inh, HCT116 PTEN-null)
CCc1nc(NCCCn2ccnc2)c2oc3ccccc3c2n1	none
C/C(=N\NC(=S)Nc1ccc(C)c(C)c1)c1ccc(N2CCOCC2)cc1	none (no result: DAT uptake mod)
COc1ccc(C(=O)/C=C/c2ccc(OC)c(CN3CCOCC3)c2)cc1	none (no result: DAT uptake mod)
COCC(=O)O[C@]1(CCN(C)CCCc2nc3ccccc3[nH]2)CCc2cc(F)ccc2[C@@H]1C(C)C	none (no result: HCT116 bCat-KO, WT yeast gro inh, HCT116 PTEN-null)
O=C(CSCc1ccc(Cl)cc1)Nc1ccccc1O	none (no result: HCT116 bCat-KO, HCT116 PTEN-null, DAT uptake mod)
COc1ccc(NC(=O)/C=C/c2cc(Br)ccc2OC)cc1	none
CCS(=O)(=O)Nc1ccc(-c2cc(-c3ccccc3)c3cc(C)ccc3n2)cc1	WT yeast gro inh 90 (no result: DAT uptake mod)
CCOC(=O)c1cccc(C(=O)OCC)n1	none
COc1ccccc1NC(=O)Nc1nnc(CC(=O)Nc2ccccc2)s1	none (no result: HCT116 bCat-KO, HCT116 PTEN-null, DAT uptake mod)
c1ccc(Nc2scc(-c3ccccc3)[n+]2Cc2ccco2)cc1	WT yeast gro inh 67.2 (no result: HCT116 bCat-KO, HCT116 PTEN-null, DAT uptake mod)
N=C1SC(c2ccccc2)C(=O)N1c1ncc(Cc2ccccc2Cl)s1 (centres undefined)	none (no result: DAT uptake mod)
O=C(Nc1nc2ccccc2n1CCOc1ccc(Cl)cc1)c1ccco1	HCT116 bCat-KO 5.4, WT yeast gro inh 70
